A structure can be active in one record and inactive in another. Active and inactive are the calls of the source. Rule for the calls: active = hit-call score of the fitted dose curve at least 0.9, where 1 is the maximum; inactive = score below 0.9.
How the values were obtained:
[1] = read-out: Monokine induced gamma interferon (MIG), CXCL9 (gene 4283); experiment: BSK_SAg_MIG: BioMAP Diversity Plus: SAg Assay for Monokine induced gamma interferon (MIG) Biomarker Activity (AID 2283092); settings: primary human HUVEC with PBMC; actives raise or lower the signal
Procedure, shortened: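 Measures CXCL9 protein by ELISA in a human vascular primary-cell co-culture (umbilical vein endothelium with PBMC) 24 h after chemical addition. Activity is scored up or down from the DMSO control.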

[2] = BSK_SAg_PBMCCytotoxicity: PBMC Cytotoxicity Assessment in the BioMAP Diversity Plus: SAg Assay (AID 2283093); settings: primary human HUVEC with PBMC;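 note: PBMC viability measured as Alamar Blue reduction fluorescence at 546/580 nm; fitted both ways against DMSO so a hit may be loss or gain of signal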;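 for AC50: PBMC superantigen activated with SEB plus TSST-1 one hour after compound addition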
Procedure, shortened: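 Human umbilical vein endothelial cells co-cultured with PBMC; PBMC (75,000/well) pre-treated with compound 1 h, then activated with SEB and TSST-1 (20 ng/mL final each) for 90 h. Alamar Blue added 6 h, fluorescence 546/580 nm; bidirectional fit versus DMSO.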

[3] = read-out: Interleukin-8 (IL8), CXCL8 (gene 3576); experiment: BSK_SAg_IL8: BioMAP Diversity Plus: SAg Assay for Interleukin-8 (IL8) Biomarker Activity (AID 2283094); settings: primary human HUVEC with PBMC; actives raise or lower the signal
Procedure, shortened: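 In this co-culture of human umbilical vein endothelium with peripheral blood mononuclear cells, IL-8 is assayed by ELISA at 24 h. DMSO serves as baseline for bidirectional curve fitting.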

[4] = BSK_SAg_Proliferation: Cell Proliferation Assessment in the BioMAP Diversity Plus: SAg Assay (AID 2283095); settings: primary human HUVEC with PBMC;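 note: relative cell number as total protein by SRB absorbance in sub-confluent culture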
Procedure, shortened: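 Readout is SRB-stained protein (560 nm) in a primary human HUVEC and PBMC co-culture; sub-confluent cultures are read at 96 h. Activity is fitted bidirectionally using DMSO as baseline.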

[5] = BSK_SAg_SRB: Viability Assessment in the BioMAP Diversity Plus: SAg Assay (AID 2283096); settings: primary human HUVEC with PBMC;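 note: cells read one day after compound addition; hits may be either gain or loss of signal compared with DMSO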
Procedure, shortened: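 Endothelial/PBMC primary human co-culture; compound 24 h; fix 10% TCA, stain 0.1% SRB, A560; protein content as cytotoxicity proxy; bidirectional curve fit, DMSO = baseline.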

SMILES | outcome [1] | outcome [2] | outcome [3] | outcome [4] | outcome [5] | AC50 [3] | AC50 [4] | AC50 [2] | AC50 [5] | AC50 [1]
Clc1cccc(Cl)c1Cl | inactive | inactive | inactive | inactive | inactive |  |  |  |  | 
OC(Cc1ccccc1Cl)(Cn1[nH]cnc1=S)C1(Cl)CC1 (stereo unspecified) | inactive | inactive |  |  | inactive | 3.97 µM (active) | 20 µM (active) |  |  | 
c1ccc2sc(SNC3CCCCC3)nc2c1 | inactive |  | inactive |  | inactive |  | 29.2 µM (active) | 27 µM (active) |  | 
O=C(Cc1ccccc1)OCCc1ccccc1 | inactive | inactive | inactive | inactive | inactive |  |  |  |  | 
Cc1ccc(OP(=O)(Oc2ccc(C)cc2C)Oc2ccc(C)cc2C)c(C)c1 | inactive |  |  |  |  | 4.7 µM (active) | 12.9 µM (active) | 20 µM (active) | 20 µM (active) | 
Clc1cccc(Cl)c1 | inactive | inactive | inactive | inactive | inactive |  |  |  |  | 
O=S(=O)(c1ccc(Cl)cc1)c1cc(Cl)c(Cl)cc1Cl | inactive | inactive | inactive |  | inactive |  | 10.8 µM (active) |  |  | 
Cc1ccccc1OP(=O)(Oc1ccccc1)Oc1ccccc1 | inactive | inactive |  | inactive |  | 9.82 µM (active) |  |  | 31.6 µM (active) | 
Oc1ccc(Cc2ccc(O)cc2)cc1 | inactive | inactive | inactive | inactive | inactive |  |  |  |  | 
OC(Cc1ccccc1Cl)(Cn1cncn1)C1(Cl)CC1 (stereo unspecified) | inactive | inactive | inactive | inactive | inactive |  |  |  |  | 
COc1ccccc1N | inactive | inactive | inactive | inactive | inactive |  |  |  |  | 
Nc1c(Oc2ccccc2)cc(O)c2c1C(=O)c1ccccc1C2=O | inactive | inactive |  | inactive |  | 1.56 µM (active) |  |  | 2.22 µM (active) | 
CC(C=O)Cc1ccc2c(c1)OCO2 (stereo unspecified) | inactive | inactive | inactive | inactive | inactive |  |  |  |  | 
COCC(=O)N(c1c(C)cccc1C)[C@H](C)C(=O)OC | inactive | inactive | inactive | inactive | inactive |  |  |  |  | 
NC(=O)CCl | inactive | inactive | inactive | inactive | inactive |  |  |  |  | 
Cc1ccccc1OP(=O)(Oc1ccccc1C)Oc1ccccc1C |  |  |  |  |  | 12.4 µM (active) | 12.7 µM (active) | 26.6 µM (active) | 9.8 µM (active) | 33.6 µM (active)

SMILES | outcome [1] | outcome [2] | outcome [3] | outcome [4] | outcome [5] | AC50 [3] | AC50 [4] | AC50 [2] | AC50 [5] | AC50 [1]
Oc1cc(Cl)c(Cl)cc1Cl | inactive | inactive |  |  |  | 31.1 µM (active) | 30.6 µM (active) |  | 27.6 µM (active) | 
CCOC(=O)C(SP(=S)(OC)OC)c1ccccc1 (stereo unspecified) | inactive | inactive | inactive |  | inactive |  | 35.3 µM (active) |  |  | 
Cc1ccc2nc3sc(=O)sc3nc2c1 | inactive | inactive | inactive |  |  |  | 7.93 µM (active) |  | 5 µM (active) | 
CCC(C)(C#N)N=NC(C)(C#N)CC (stereo unspecified) | inactive | inactive | inactive | inactive | inactive |  |  |  |  | 
CC(C)(C)c1cc([N+](=O)[O-])cc(C(C)(C)C)c1O | inactive | inactive |  | inactive |  | 0.0941 µM (active) |  |  | 0.215 µM (active) | 
O=[N+]([O-])c1ccc(Nc2ccccc2)cc1 | inactive | inactive | inactive | inactive | inactive |  |  |  |  | 
CC(C)(COCC1CO1)COCC1CO1 (stereo unspecified) | inactive | inactive | inactive |  | inactive |  | 36.7 µM (active) |  |  | 
Cc1cc(C)cc(C)c1 | inactive | inactive | inactive | inactive | inactive |  |  |  |  | 
OCCCCO | inactive | inactive | inactive | inactive | inactive |  | 0.61 µM (active) |  |  | 
c1ccc(-c2cccc(-c3ccccc3)c2)cc1 | inactive |  |  |  |  | 20 µM (active) | 29.2 µM (active) | 20 µM (active) | 27.5 µM (active) | 
O=S(=O)(C(Cl)(Cl)Cl)C(Cl)(Cl)Cl |  |  |  |  |  | 1.79 µM (active) | 0.798 µM (active) | 2.3 µM (active) | 3.74 µM (active) | 7.79 µM (active)
Cc1cc(Cl)ccc1OC(C)C(=O)O (stereo unspecified) | inactive | inactive | inactive | inactive | inactive |  |  |  |  | 
OCCN(CCO)CCO | inactive | inactive | inactive | inactive | inactive |  |  |  |  | 
C[C@]12CC[C@@H](O)C[C@@H]1CC[C@@H]1[C@@H]2CC[C@]2(C)C(=O)CC[C@@H]12 | inactive | inactive | inactive | inactive | inactive |  |  |  |  | 
CCCCOC(=O)COC(=O)c1ccccc1C(=O)OCCCC | inactive | inactive | inactive | inactive | inactive |  |  |  |  | 
Cc1c([N+](=O)[O-])c(C)c([N+](=O)[O-])c(C(C)(C)C)c1[N+](=O)[O-] | inactive | inactive | inactive |  | inactive |  | 6.82 µM (active) |  |  | 

Reference: PubChem BioAssay (EPA / NIEHS)
